This is an account of results in PubChem BioAssay AID504558 (Broad Institute, 2011).

Hit rate of the full screen: of about 350,000 compounds, about 2,400 (0.69%) were called active. The full list was thinned out, with actives kept by preference. Unmarked numbers belong to inactive results. No stated cut-off is given here; in the data, active means inhibition above about 41%; inconclusive means no clear call, values can overlap the other calls; inactive means below that.

The assay in a line: blockers of LMP1-induced NF-kB reporter signal – cell-based, luminescence, single point, primary screen (AID 504558).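 Further: 0% = neutral control wells and 100% = reference inhibitor control.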 The following applies: LMP1-induced NF-kappaB luciferase reporter cells, at 12.5 µM, hits give high values. On the technique in general: Reporter assays use an easily measured gene product as a stand-in for the process of interest.
For the compound `COc1cc(OC)nc(N/N=C(\c2ccccc2)c2ccncc2)n1`, the inhibition – broadly, the relative decrease from the control value, in per cent – was 3.44%.

`CC1(C)OC(=O)C2=C(CC(c3ccccc3)OC2CCc2ccccc2)O1` (stereo not drawn): the inhibition is 3.89%.

With `C[C@H](CO)N1C[C@H](C)[C@H](CN(C)C(=O)c2ccncc2)OCc2ccccc2-c2c(n(C)c3ccccc23)C1=O`, the inhibition is 2.77%.

For `C[C@@H]1CN([C@@H](C)CO)C(=O)c2c(c3ccccc3n2C)-c2ccccc2CO[C@H]1CN(C)C(=O)C1CC1`, the inhibition is -4.84%.

For `C[C@H]1CN([C@@H](C)CO)C(=O)CCCn2cc(nn2)CO[C@@H]1CN(C)S(=O)(=O)c1cccs1`, the inhibition is 5.02%.

Consider `CN(C)/C=C1\C=C(c2ccccc2)OC1=O`, for which the inhibition was -8.13%.

`CC1=C(C(=O)N2CCOCC2)CC(CC(=O)NCc2cccc3ccccc23)C(=O)N1CCC1=CCCCC1` (stereo not drawn): the inhibition was -1.54%.

With `Cc1cc2ccccc2n1CCNC(=O)COc1ccc2ccccc2c1`, the inhibition was 52.5% (active).

As for `O=C(NCCN1CCOCC1)C1CCN(S(=O)(=O)c2ccccc2)CC1`, the inhibition was 5.14%.

Consider `Cc1cccc(C(=O)OCC(=O)Nc2sccc2C(N)=O)c1C`, for which the inhibition is -0.574%.

Take `CCOC(=O)c1cc(-c2sc(NC(=O)c3ccccc3)nc2C)n(Cc2ccccc2)n1`: the inhibition is 12.1%.

As to `O=C(NN=Cc1ccc2c(c1)CCC2)c1ccccc1O`, the inhibition was -10.8%.

In the case of `CC(C)(C)N(Cc1ccccc1)C(=O)c1ccncc1`, the inhibition is 11.5%.

For the compound `Cc1c(Cl)cnc(NC(=O)COC(=O)C2CCCC2)c1Cl`, the inhibition was -6.23%.

Regarding `OCCCNc1nccc(-c2cc(Nc3cccc(Cl)c3)ncn2)n1`, the inhibition is 88.6% (active).

Regarding `CCN1C(=O)[C@H]2[C@@H](c3ccccc3)N[C@]3(CCCN(Cc4ccc(C)cc4)C3=O)[C@H]2C1=O`, the inhibition is -1.4%.

For the compound `COc1cc(C(=O)N2CCOC23CCN(Cc2ccccc2)CC3)cc(OC)c1OC`, the inhibition is 4.75%.

Take `CCCCN1C(=O)C(CC(=O)NC(c2ccccc2)c2ccccc2)CC(C(=O)N2CCOCC2)=C1C` (stereo not drawn): the inhibition was -3.52%.

As to `COc1ccc(C(=O)NCC2CCCO2)cc1S(=O)(=O)NCc1ccc(Cl)cc1` (stereo not drawn), the inhibition was -0.644%.

Consider `C[C@H](CO)N1C[C@H](C)[C@@H](CN(C)C(=O)c2cccc(F)c2)Oc2cc(-c3cncnc3)ccc2S1(=O)=O`, for which the inhibition was -0.771%.

For `O=C(Nc1ccc(C(=O)N2CCOCC2)cc1)Nc1cccc(C(F)(F)F)c1`, the inhibition is 65.4% (active).

Take `Cc1sc2nc(-c3ccccc3F)oc(=O)c2c1C`: the inhibition is 1.32%.

Consider `Cc1onc(-c2ccccc2)c1-c1nnc(COC(=O)c2ccc(N(C)C)cc2)o1`, for which the inhibition was 16.7%.

On to `CC(C)CCNC(=O)CC1C(=O)N(Cc2ccccc2)C(C)c2nc3ccccc3n21` (stereo not drawn), for which the inhibition is 48.7% (active).

For the compound `Cc1ccc(C(=O)NNC2=Nc3cc([N+](=O)[O-])ccc3OC2)cc1`, the inhibition is -21.3%.

With `Nc1ccc(C(=O)Nc2ccccc2N)cc1`, the inhibition is 43.3% (active).

Take `CN(CCO)c1ccc(/C=N/Nc2nncc3ccccc23)cc1`: the inhibition was 45.7% (active).

Consider `C[C@H]1CN([C@@H](C)CO)C(=O)CCCn2cc(nn2)CO[C@@H]1CN(C)S(=O)(=O)c1ccc(-n2cccn2)cc1`, for which the inhibition was 4.52%.

Turning to `Cc1sc2nc(CC(N)=O)[nH]c(=O)c2c1-c1ccccc1`, the inhibition is -10.6%.

As for `COc1ccc(C(=O)/C=C/Nc2ccccn2)cc1`, the inhibition is 67% (active).

With `COc1cc(C=NNC(=O)c2cccnc2)ccc1OC(=O)c1ccccc1F`, the inhibition is 5.47%.

For `CC[C@]1(C(=O)OC)[C@H]2C(=O)N(Cc3ccccc3)C(=O)[C@H]2[C@H]2CN=C(SCc3ccc(Cl)cc3)N21`, the inhibition was 87.9% (active).

In the case of `C[C@@H]1CN([C@@H](C)CO)C(=O)c2cc(Br)cnc2O[C@@H]1CN(C)C(=O)C1CCCCC1`, the inhibition was -0.141%.

Consider `CC1=C(C(=O)Nc2cccc(C(=O)NCC(C)c3ccccc3)c2)SCCO1` (stereo not drawn), for which the inhibition was -2.25%.

For the compound `CCOC(=O)c1[nH]c2ccccc2c1N=C(C)N(CC)CC`, the inhibition was 0.352%.

For the compound `Cc1ccc([C@H]2C[C@H](O)[C@@H](n3cc(COC(=O)c4ccccc4)nn3)CN2C(=O)C2CCCCC2)cc1`, the inhibition is 7.15%.

Regarding `COc1ccc(CCN=C2SCC(=O)N2Cc2ccccc2)cc1OC`, the inhibition is 6.74%.

Take `N#CCCC(C#N)(c1cccnc1)N1CCOCC1` (stereo not drawn): the inhibition was 2.43%.

As to `O=C1c2ccccc2C(O)N1Cc1ccccc1Cl` (stereo not drawn), the inhibition is -5.54%.

Regarding `Cc1ccc(NC(=O)Cn2sc3ccccc3c2=O)cc1`, the inhibition is 0.665%.

Take `COc1ccc(NC(=O)/C(Cl)=C(/Cl)S(=O)Cc2ccc(C)cc2)cn1` (stereo not drawn): the inhibition is 94.5% (active).

`O=C(NN=Cc1ccccc1O)NN=Cc1ccccc1O`: the inhibition is 33.4%.

On to `CC1C(=O)N(Cc2cn(Cc3ccco3)nn2)CCS(=O)(=O)N1Cc1ccc(-c2cccc(CO)c2)cc1` (stereo not drawn), for which the inhibition is 4.76%.

In the case of `COc1ccc(OC)c(C(=O)NC2CCCc3c2cnn3-c2cc(C)cc(C)c2)c1` (stereo not drawn), the inhibition is -16.3%.

Turning to `C[C@H](CO)N1C[C@H](C)[C@@H](CN(C)C(=O)C2CCCCC2)OCc2cnnn2CCCC1=O`, the inhibition is 0.386%.

`CC1(C)CC(N2CCN(C(c3ccccc3)c3ccccc3)CC2)=CC(=[N+]2CCCCC2)C1`: the inhibition was 50.9% (active).

As to `COc1ccc(-c2csc(Nc3cccc(C)n3)n2)cc1OC`, the inhibition is 56.6% (active).

As for `CC(=O)N1CCCc2cc(S(=O)(=O)CCC(=O)N3CCN(c4ccccc4)CC3)ccc21`, the inhibition was -0.617%.

Take `COc1ccc(/C=C/c2noc(-c3ccccc3OC(C)=O)n2)cc1`: the inhibition was 9.61%.

Turning to `O=c1oc2ccccc2cc1-c1cn(-c2ccccc2)c(=S)[nH]1`, the inhibition is 73.5% (active).

For the compound `Cc1ccc(CN(C)C[C@@H]2OCc3cnnn3CCCC(=O)N([C@@H](C)CO)C[C@H]2C)cc1`, the inhibition is 0.256%.

Take `CNC(=S)Nc1ccc([N+](=O)[O-])cc1`: the inhibition is -10.6%.

Take `C[C@@H]1CN([C@H](C)CO)C(=O)c2cc(Br)cnc2O[C@@H]1CN(C)Cc1cncnc1`: the inhibition is -0.147%.

`O=C(Nc1ccc(N2CCN(C(=O)c3cccs3)CC2)cc1)c1cccnc1Cl`: the inhibition was 6.16%.

`COc1ccc(C(CNC(=O)c2ccc(OCc3cscn3)cc2)N2CCCC2)cc1` (stereo not drawn): the inhibition was -12%.

In the case of `CCCn1c(N)c(C(=O)CSc2nnc(Cc3cccs3)n2C2CC2)c(=O)[nH]c1=O`, the inhibition is 0.699%.

As for `Cc1ccccc1C(=O)N1CCN(c2ccc(NC(=O)c3cccs3)cc2)CC1`, the inhibition is 49.3% (active).

On to `O=C(C[C@H]1C[C@H]2c3cc(NS(=O)(=O)c4ccc(F)cc4)ccc3O[C@H]2[C@H](CO)O1)NCc1cc(F)ccc1F`, for which the inhibition was 4.21%.
